Screens as filed in PubChem BioAssay.
An excerpt weighted towards active compounds, which were near 3.1% of everything screened.
CF NFkB inh – cystic fibrosis NF-kB activation inhibition; 360,000 tested, 0.86% active; inhibition, % at 5 µM; KKLEB NF-kB-GFP reporter, PAF-induced, GFP fluorescence overnight;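 active means at least 50% inhibition at 5 µM, scaled per plate between neutral and stimulator controls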;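 further: PAF is a Pseudomonas aeruginosa culture filtrate used as stimulus; plate controls were PAF-stimulated DMSO wells for no effect and unstimulated DMSO wells for full effect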
KKLEB cytotox – counter-screen for CF NF-kB inhibitors: cytotoxicity. KKLEB CF airway cells viability, ATPlite luminescence, overnight; active compounds read low; cells stimulated with P. aeruginosa culture filtrate. activity change (cytotoxicity), % at 5 µM. 360,000 tested, 0.36% active. AID 602141;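 active means corrected activity change at or below -50% at 5 µM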
HIF-2a block – inhibitors of HIF-2a. inhibition, % at 18.8 µM. 360,000 tested, 0.72% active. 786-0 RCC cells HIF-2a reporter, luciferase luminescence, overnight. AID 624352;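 active means inhibition of the luminescence signal of 40% or more relative to plate controls, in a single-dose primary screen at 18.75 µM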
Peg3 promoter – inhibitors of Peg3 promoter. 360,000 tested, 1.7% active. HeLa PEG-Prom luciferase reporter, luminescence, overnight. inhibition, % at 20 µM;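 active means inhibition of at least 50% at 20 µM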
MITF TRPM1 inh – inhibitors of MITF-driven TRPM1 promoter in melanoma cells; SK-MEL-5 TRPM1 promoter luciferase, 24 h; inhibition, % at 12.5 µM; 330,000 tested, 0.83% active; AID 488899;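 active means mean inhibition across replicates of 60% or more, whatever share of single replicates reaches that level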
ABHD5 PLIN5 PPI – blocks binding of human ABHD5 to perilipin-5; Q00G26+Q8WTS1; Split G. princeps luciferase complementation, luminescence, 4 h; inhibition, % at 4 µM; 360,000 tested, 0.78% active; AID 602281;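 active means inhibition above the mean inhibition across every tested compound plus 3 SD, cut at about 22% in these data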;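 further: 0% = DMSO only wells and the 100% control is not disclosed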
Target sequence (Q00G26 whole entry, looked up): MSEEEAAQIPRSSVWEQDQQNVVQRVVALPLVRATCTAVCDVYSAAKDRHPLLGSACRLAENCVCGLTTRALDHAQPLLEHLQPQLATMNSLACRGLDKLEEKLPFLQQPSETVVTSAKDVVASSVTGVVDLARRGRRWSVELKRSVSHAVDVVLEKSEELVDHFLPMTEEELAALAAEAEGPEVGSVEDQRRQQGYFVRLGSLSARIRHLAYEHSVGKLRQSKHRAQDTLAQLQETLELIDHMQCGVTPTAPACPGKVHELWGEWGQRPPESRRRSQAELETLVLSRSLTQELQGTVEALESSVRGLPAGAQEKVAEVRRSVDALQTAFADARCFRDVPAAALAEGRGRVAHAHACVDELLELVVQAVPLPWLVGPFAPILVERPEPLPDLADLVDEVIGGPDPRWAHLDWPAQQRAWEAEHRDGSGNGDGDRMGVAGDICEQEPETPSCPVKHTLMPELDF
Target sequence (Q8WTS1 whole entry, looked up): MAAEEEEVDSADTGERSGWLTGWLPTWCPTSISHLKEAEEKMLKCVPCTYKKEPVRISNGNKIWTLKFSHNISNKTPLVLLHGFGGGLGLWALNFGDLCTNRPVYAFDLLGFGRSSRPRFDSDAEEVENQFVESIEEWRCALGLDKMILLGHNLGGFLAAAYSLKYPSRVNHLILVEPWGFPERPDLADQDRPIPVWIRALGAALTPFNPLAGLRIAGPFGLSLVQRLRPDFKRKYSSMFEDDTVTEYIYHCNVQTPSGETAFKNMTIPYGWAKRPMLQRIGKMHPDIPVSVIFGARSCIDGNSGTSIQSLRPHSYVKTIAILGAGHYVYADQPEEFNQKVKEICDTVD
Numbers without * were called inactive; . = no result shown.

SMILES	CF NFkB inh	KKLEB cytotox	HIF-2a block	Peg3 promoter	MITF TRPM1 inh	ABHD5 PLIN5 PPI
COC(=O)C1CC2=C(CCC2=O)N(c2ccccc2)C1=O (centres undefined)	2	2	-2	-1	-4	2
Cc1c(C(=O)N2CCN(c3ccccn3)CC2)sc2ncnc(N3CCOCC3)c12	4	-8	7	7	17	4
O=C(Nc1ccccc1Cc1ccccc1)c1ccccc1NS(=O)(=O)c1ccc(Cl)s1	63*	-49	14	35	-14	2
Nc1nc(-c2ccccc2)c(N=Nc2cccc3ccccc23)s1	24	8	-32	2	23	23*
COc1ccc(CCNC(=O)COC(=O)/C=C/c2ccc(OCC#N)c(OC)c2)cc1OC	16	-1	34	3	-6	2
COc1ccc(CC(=O)NCCc2ccc(OC)c(OC)c2)cc1	-16	1	15	52*	-7	-7
COCCCNC(=O)[C@H](CSCc1ccccc1)N1Cc2ccccc2C1=O	16	6	-8	-24	6	-3
O=c1c2c3c(sc2nc(NCCO)n1-c1ccccc1)CCCC3	2	-6	0	22	8	-4
O=C(Nc1ccc(Oc2ccc(Cl)cc2)c(Cl)c1)c1cc(I)cc(I)c1O	66*	23	-34	82*	5	0
CC1=C(C(=O)Nc2ccccc2)C(c2ccc(C)cc2)N=C(Nc2nc3ccccc3o2)N1 (centres undefined)	1	-17	2	77*	22	-11
O=[N+]([O-])c1cccc2nc3ccccc3c(NCCCn3ccnc3[N+](=O)[O-])c12	-139	-13	-9	99*	82*	-11
NC1=C(Cl)C(=O)c2ccccc2C1=O	60*	7	-14	-62	95*	-16
COc1ccc2sc(N(CCCN(C)C)C(=O)c3ccc(C(=O)c4ccccc4)cc3)nc2c1	25	-2	-37	-39	-14	9
COc1cccc(/C=C2/Sc3ccc(C(=O)NCCN4CCCCCC4)cc3NC2=O)c1	6	-7	15	100*	74*	9
CCOC(=O)/C=C/C(=O)Nc1cccc([N+](=O)[O-])c1	88*	-45	4	88*	13	44*
Cc1ccc(-c2nc3cccnc3o2)cc1NC(=O)COc1ccc(C(C)(C)C)cc1	-17	-3	13	58*	-3	-3
C=CCc1ccccc1Oc1cc(OC)nc(N)n1	-16	6	4	-20	-9	-2
O=C(O)CSc1c2c(nc3cc(C(=O)Nc4cccc(C(F)(F)F)c4)ccc13)CCC2	-23	6	-22	-59	-18	1
COc1ccc(-c2cc(C(F)(F)F)nc(S(=O)(=O)CCCC(=O)Nc3cccc(O)c3)n2)cc1OC	86*	-80*	-9	96*	.	23*
CCOc1ccccc1NC(=O)COC(=O)c1nc2nccc(C)n2n1	-16	3	7	12	-2	0
Cc1cc(C(=O)Nc2c(F)cc(F)cc2Br)c(C)o1	4	7	10	3	2	23*
COc1cccc2c1C(=O)c1c(O)c3c(c(O)c1C2=O)CC(O)(C(C)=O)CC3OC1CC(N(C)C)C(O)C(C)O1 (centres undefined)	77*	-42	14	98*	79*	10
CCOC(=O)C1=CC[C@@H](c2ccccc2)N(S(=O)(=O)c2ccc(C)cc2)[C@H]1C	33	-17	15	22	.	1
COc1cc(OC)c(NC(=O)CNC(=O)Cn2ccc3ccccc3c2=O)cc1Cl	20	1	10	2	-8	6
CC(=O)Oc1cccc(/C=C2\Sc3ccccc3C2=O)c1	-16	0	5	4	5	22*
O=C(CCl)N1CCN(S(=O)(=O)c2ccc3c(c2)CCC3)CC1	-23	-16	25	50*	66*	-7
